Screen size: about 310,000 compounds; about 14,000 (4.5%) showed an effect of 50% or more. Effects have a minus sign here. Shown is part of a subset that was picked to be rich in strong results.
What follows are compounds tested against human ether-à-go-go-related gene (hERG) potassium channel (human, UniProt Q12809) (assay: primary screen, population patch clamp on CHO cells stably expressing hERG; higher = less effect of the substance).
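Also: peak tail current of the secondary pulse compared with the same well before compound.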

human ether-à-go-go-related gene (hERG) potassium channel, sequence (Q12809 whole entry, looked up): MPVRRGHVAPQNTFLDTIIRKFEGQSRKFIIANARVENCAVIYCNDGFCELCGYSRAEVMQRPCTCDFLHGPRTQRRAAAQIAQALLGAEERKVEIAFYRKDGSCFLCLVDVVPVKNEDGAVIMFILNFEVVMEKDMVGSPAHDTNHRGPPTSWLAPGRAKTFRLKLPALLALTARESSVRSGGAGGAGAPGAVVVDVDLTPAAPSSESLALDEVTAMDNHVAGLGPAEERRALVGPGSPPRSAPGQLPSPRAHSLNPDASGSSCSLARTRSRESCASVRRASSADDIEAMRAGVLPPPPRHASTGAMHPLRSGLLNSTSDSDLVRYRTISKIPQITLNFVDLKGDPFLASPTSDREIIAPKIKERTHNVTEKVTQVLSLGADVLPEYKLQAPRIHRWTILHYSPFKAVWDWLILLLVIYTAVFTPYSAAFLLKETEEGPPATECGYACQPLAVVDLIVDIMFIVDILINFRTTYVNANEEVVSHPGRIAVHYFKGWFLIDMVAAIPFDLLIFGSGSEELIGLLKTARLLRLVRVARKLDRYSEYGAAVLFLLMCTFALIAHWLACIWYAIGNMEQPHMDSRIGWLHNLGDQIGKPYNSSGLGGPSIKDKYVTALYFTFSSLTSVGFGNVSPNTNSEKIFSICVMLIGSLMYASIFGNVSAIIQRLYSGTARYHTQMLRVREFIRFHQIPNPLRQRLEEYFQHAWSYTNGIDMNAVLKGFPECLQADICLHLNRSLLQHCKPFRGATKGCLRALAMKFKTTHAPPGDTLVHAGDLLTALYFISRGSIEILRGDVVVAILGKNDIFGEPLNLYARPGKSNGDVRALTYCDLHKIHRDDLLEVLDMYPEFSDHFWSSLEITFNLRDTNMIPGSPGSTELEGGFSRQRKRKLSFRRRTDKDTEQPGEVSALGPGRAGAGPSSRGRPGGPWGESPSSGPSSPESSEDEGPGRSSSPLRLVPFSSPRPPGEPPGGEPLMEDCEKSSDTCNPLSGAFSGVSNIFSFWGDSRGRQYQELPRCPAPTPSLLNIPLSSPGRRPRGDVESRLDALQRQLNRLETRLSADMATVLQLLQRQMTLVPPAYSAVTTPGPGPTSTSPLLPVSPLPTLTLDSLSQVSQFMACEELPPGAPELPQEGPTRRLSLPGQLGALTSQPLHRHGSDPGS

| SMILES | hERG current change (%, negative = inhibition) at 10uM [%] |
| --- | --- |
| O=C1c2cccnc2C(Nc2ccc(S(=O)(=O)N3CCCCCC3)cc2)N1Cc1ccccc1 (stereo not shown) | -9.79 |
| CCNc1nc(NCC)nc(N/N=C/c2ccc(OC)cc2)n1 | 6.24 |
| O=C1Cc2ccccc2Sc2ccc(O)cc21 | 16.4 |
| CCc1nc(SCC(=O)Nc2cc(OC)ccc2OC)c2c(C)c(C)sc2n1 | 3.63 |
| CC(Oc1ccccc1Cl)C(=O)Nc1ccc(S(=O)(=O)Nc2nccs2)cc1 (stereo not shown) | -0.857 |
| Cc1sc2ccccc2[n+]1CC(=O)c1ccccc1.[Br-] | 18.7 |
| COCc1cc(C)nc(SCC(=O)c2ccc(O)c(O)c2)c1C#N | 6.86 |
| CC(C)c1ccc(OCC(=O)N2CCN(C(=O)c3ccco3)CC2)cc1 | -49.1 |
| CC(C(=O)N1CCCC1)c1ccc([N+](=O)[O-])cc1 (stereo not shown) | -0.0422 |
| CC(C)NC(=O)/C(=C\c1cccc([N+](=O)[O-])c1)NC(=O)c1ccccc1 | -18.1 |
| COc1cccc(C2=NOC(C(=O)N3CCN(C(=O)c4ccco4)CC3)C2)c1 (stereo not shown) | -40.1 |
| NC(=O)CN1CCN(c2ccccc2F)CC1 | 4.12 |
| O=C(OCC(=O)c1ccc([N+](=O)[O-])cc1)/C(=C\c1ccc(Cl)cc1)NC(=O)c1ccccc1 | -64.4 |
| CC[n+]1c(/C=C(/C)SC)sc2ccccc21.COS(=O)(=O)[O-] | 5.99 |
| COc1cccc(CNC(=O)C2=Cc3cccc(OC)c3OC2)c1 | 4.36 |
| Cc1[nH]nc2c1C(c1ccco1)C(C#N)=C(N)O2 (stereo not shown) | 18.4 |
| Cn1c(=O)c2c(nc(NCc3ccc4c(c3)OCO4)n2Cc2ccc(F)cc2)n(C)c1=O | -5.77 |
| O=C(Nc1ccc2c(c1)OCCO2)C1CCN(C(=O)c2ccccc2)CC1 | 5.84 |
| C/C(=N\NC(=O)c1cccc(N/N=C(\C)c2ccc([N+](=O)[O-])cc2)c1)c1ccc([N+](=O)[O-])cc1 | 1.39 |
| CC1CCCN(c2nc(-c3cccnc3)nc3scc(-c4ccccc4)c23)C1 (stereo not shown) | 11.6 |
| Cc1ccc2c(c1)cc(CN(Cc1cccnc1)C(=O)NCc1ccccc1)c1nnnn12 | -75.2 |

| SMILES | hERG current change (%, negative = inhibition) at 10uM [%] |
| --- | --- |
| OCCN(Cc1ccccc1)Cc1ccc(Cl)cc1 | -73 |
| CCOC(=O)CN(C(=O)CN1CCC(n2nnc3cc(C)ccc32)CC1)c1ccccc1 | -53.8 |
| CN1CCN(C(CNS(=O)(=O)c2cccs2)c2cccnc2)CC1 (stereo not shown) | -21.4 |
| O=C(NCc1nc2ccccc2[nH]1)c1ccc([N+](=O)[O-])cc1 | -38.5 |
| Cc1c(C(c2ccc(F)cc2)c2c(O)c3ccccc3oc2=O)c(=O)n(-c2ccccc2)n1C (stereo not shown) | -20.9 |
| COc1ccc(C(=O)NCCc2nnc3ccc(SCC(=O)NCCc4ccc(OC)c(OC)c4)nn23)cc1 | 0.371 |
| Cc1oc(-c2ccc(-c3ccccc3)cc2)nc1CN1CCN(CC(=O)N(C)C)CC1 | -53 |
| Cc1ccc(CN2C(=O)/C(=C\c3ccc(C(=O)NCc4cccnc4)cc3)Oc3ccccc32)cc1 | 12.9 |
| Cc1cc(NC(=S)N(CCN2CCOCC2)Cc2ccccc2F)ccc1Cl | 24.1 |
| Cc1cc(Cl)ccc1OCC(O)CNCCc1ccc(S(N)(=O)=O)cc1 (stereo not shown) | -67.6 |
| O=C(C1CC1)N1CCc2cc(S(=O)(=O)NCC3COc4ccccc4O3)ccc21 (stereo not shown) | 6.27 |
| CCOC(=O)CN1C(=O)C(Sc2n[nH]c(-c3cccc(C)c3)n2)CCc2ccccc21 (stereo not shown) | 6.35 |
| C/C(=C\c1ccc2c(c1)OCO2)C1Nc2cccc3cccc(c23)N1 | 16.8 |
| CC(C)N(C(=O)c1sc2cc([N+](=O)[O-])ccc2c1Cl)C(C)C | -13.4 |
| Cc1ccc(OCCC(=O)Nc2ccc(F)c(Cl)c2)cc1 | 5.65 |
| CC(C)(C)c1ccccc1OCC(O)CN1CCN(c2ccccn2)CC1.Cl (stereo not shown) | -48.8 |
| CCCN(CCC)CCCNC(=O)c1ccc(CS(=O)(=O)c2c(Cl)cccc2Cl)o1 | -73.1 |
| CC(=O)c1cn(Cc2ccc(C#N)cc2)c2ccccc12 | -19.9 |
| Cc1csc2nc(COC(=O)c3ccc(Cl)c([N+](=O)[O-])c3)cc(=O)n12 | -63.1 |
| N/C(Cc1ccc([N+](=O)[O-])cc1)=N\OC(=O)COc1ccccc1Cl | -21.2 |
| Cc1ccc(S(=O)(=O)CC(=O)Nc2ncc([N+](=O)[O-])s2)cc1 | 21.8 |

| SMILES | hERG current change (%, negative = inhibition) at 10uM [%] |
| --- | --- |
| COc1cccc2sc(N(CCCN(C)C)C(=O)c3ccc(S(=O)(=O)N4CCCc5ccccc54)cc3)nc12.Cl | -68.3 |
| COc1ccc(/C=C(/NC(=O)c2ccccc2)C(=O)NCCN2CCOCC2)cc1OC | 11.6 |
| CCc1ccccc1OCC(=O)N(CC)CC(=O)NCc1ccc(F)cc1 | 8 |
| Cc1cccc(C(=O)NC(=S)N2CCN(C(=S)NC(=O)c3cccc(C)c3)CC2)c1 | -0.873 |
| CCOC(=O)c1cc2c(=O)n3ccccc3nc2n(Cc2ccco2)c1=NC(=O)c1ccccc1OCC | -50 |
| CCOC(=O)N1CCN(C(=O)c2cccc(NC3=NC4CS(=O)(=O)CC4S3)c2)CC1 (stereo not shown) | 4.31 |
| Cn1c2c(c(=O)n(C)c1=O)C(c1cccc([N+](=O)[O-])c1)Nc1ccccc1O2 (stereo not shown) | -12.3 |
| Cc1ccc2nc(/C(C#N)=C/c3ccc(O)c(O)c3)[nH]c2c1 | 7.82 |
| O=C(NCc1ccco1)/C(=C\C=C\c1ccccc1)NC(=O)c1ccccc1Br | -70.5 |
| CN1CCCC(OC(=O)c2cc(Cl)cc(Cl)c2)C1.Cl (stereo not shown) | -43.4 |
| COc1ccc(NC(=S)N2CCC(C(=O)c3ccc(OC)cc3)CC2)cc1 | -45.4 |
| CC(C)CN(Cc1cc2ccccc2[nH]c1=O)C(=O)c1cccnc1 | -1.54 |
| Cc1noc(C)c1COc1ccc(C(=O)N2CCN(c3ccccc3O)CC2)cc1 | -14.4 |
| CC(C)CCNC(=O)[C@H](Cc1ccccc1)N1Cc2ccccc2C1=O | -11.6 |
| CCOc1ccccc1NC(=O)COC(=O)CSc1ccc(Cl)cc1 | 21.2 |
| CCS(=O)(=O)N1CCN(c2ncnc3sc(C)c(C)c23)CC1 | -53.7 |
| CCCCn1c(SCC(=O)N2CCOCC2)nc2ccccc2c1=O | -68.4 |
| O=C(O)C(=O)O.c1ccc(CNc2nc(CN3CCOCC3)nc3scc(-c4ccccc4)c23)cc1 | -20.6 |
| Cc1cc(C(=O)N2CCN(c3ncccn3)CC2)cs1 | -15.6 |
